Compounds without any hit were thinned out: in the full panel of roughly 83,000, 20% have a hit.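 Activity criterion: percent growth below 10, measured after cells in 96-well plates were exposed to a single compound concentration for 48 hours.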 The source made the active and inactive calls.
What follows are compounds tested on NCI-H322M lung (assay: NCI-60 one-dose screen, 48 h (100 = growth as untreated, 0 = no growth, -100 = all killed)). Conditions: 10 µM unless noted.
Description: Growth inhibition of the NCI-H322M human Non-Small Cell Lung tumor cell line is measured as a screen for anti-cancer activity. Cells are grown in 96 well plates and exposed to the test compound for 48 hours. Compounds are tested at a single concentration, which is 10^-5 M for most compounds. The reported endpoint is percent growth (GI% or GIPRCNT), where numbers from 0 - 100% represent growth inhibition, and numbers from -100% - 0 represent cell death. For example, a value of 40 represents 60% growth inhibition. A value of 0 means no net growth occurred over the course of the experiment. A value of -40 indicates 40% of cells at the beginning of the experiment died by the end of the experiment. A value of -100 means all cells are dead at the end of the experiment.
NCI-60 Human Tumor Cell Lines Screen was performed using the standard one-dose NCI protocol, which is described in more detail at https://dtp.cancer.gov/discovery_development/nci-60/default.htm.
Compounds with GIPRCNT values below 10 were considered active. Activity score was based on GIPRCNT using the following formula: […]
Score is 0 for GIPRCNT values of 100 or above, 50 for GIPRCNT values of 0, and 100 for GIPRCNT values of -100.

| Structure (SMILES) | growth |
| --- | --- |
| CCCCCCn1c(O)c(N=Nc2nc(-c3cc4ccccc4oc3=O)cs2)c2ccccc21 | 53.1% (inactive) |
| O=c1c2ccccc2nc(-c2ccccc2)n1/N=C/c1ccc2ccccc2c1 | 80.1% (inactive) |
| CCCCNC(=S)Nc1ccc(OCc2nc3ccccc3[nH]2)cc1 | 80.7% (inactive) |
| O=C1C(=Nc2ccc(F)c(Cl)c2)c2cccc3cccc1c23 | 85.2% (inactive) |
| COc1cc2oc(-c3cccc(C(=O)Nc4ccc(Cl)cc4)c3)cc(=O)c2c(OCCNC(=O)[C@H](CO)NC(=O)OC(C)(C)C)c1OC | 35.4% (inactive) |
| COc1cccc(/C=C/c2nc3ccccc3c(=O)n2CC(=O)Nc2ccc(Cl)cc2)c1 | 75% (inactive) |
| COc1cccc(COc2ccc(NC(=O)Nc3ccc(Cl)c(C(F)(F)F)c3)cc2)c1 | 16.3% (inactive) |
| COc1ccc2cc([C@H](C)C(=O)N/N=C/c3ccc(Br)cc3)ccc2c1 | 98.2% (inactive) |
| O=C(/C=C/c1ccc(-c2ccccc2)cc1)c1nc2ccccc2n1Cc1ccc(Br)cc1 | 72.4% (inactive) |
| CC1(C)CC[C@]2(C(=O)O)CC[C@]3(C)C(=CCC4[C@@]5(C)C[C@@H](O)[C@@H]6OC(c7ccc(F)cc7)OC[C@@]6(C)C5CC[C@]43C)C2C1 (stereo not given in full) | 29% (inactive) |
| COc1cc2c3c(n(CCCN4CCC[C@@H]4CO)c(=O)c2cc1OC)-c1cc2c(cc1C3=O)OCO2 | -96.5% (active) |
| CC(=O)Nc1ccc(-c2nc3cc(-c4ccc(O)cc4)ccc3n2C)cc1 | 65.4% (inactive) |
| O=C(NNc1nc2cc(F)ccc2n2c(CN3CC4CNCC4C3)ccc12)c1ccncn1 (stereo not given) | 30.8% (inactive) |
| Cn1cc(-c2cc(N)n3nc(-c4c[nH]c5ccccc45)cc3n2)c2cc(Br)cnc21 | -50.8% (active) |
| CN1CCN(c2ccc3c(c2)nc(NNC(=O)c2cnccn2)c2cccn23)CC1 | 27.7% (inactive) |
| Cc1c(C(=O)NNC(=O)c2ccc(Cl)cc2)nnn1-c1ccc(Cl)cc1 | 89.7% (inactive) |
| CNC(=O)c1cccc(NC(=O)c2ccc3c(c2)nnn3/C(C#N)=C/c2ccccn2)c1 | 91.8% (inactive) |
| COc1ccc(C(=O)/C=C/c2cccc3ccccc23)cc1S(N)(=O)=O | 14.8% (inactive) |
| N#Cc1c(-c2cccnc2)cc(-c2ccc3ccccc3c2)[nH]c1=O | 90.1% (inactive) |
| CCCCCCCCc1ccc(C(=O)Nc2cccc(P(=O)(O)O)c2)cc1 | 103% (inactive) |

| Structure (SMILES) | growth |
| --- | --- |
| CC(C)CSc1nc(NCCc2c[nH]c3ccccc23)c(C#N)c(-c2ccccc2)n1 | 80.7% (inactive) |
| Nc1nc(-c2ccccc2)c(N=Nc2ccc([N+](=O)[O-])cc2Cl)s1 | 101% (inactive) |
| CCCCSc1nc(Nc2ccc(S(N)(=O)=O)cc2)c(C#N)c(-c2cc(OC)c(OC)c(OC)c2)n1 | 75.1% (inactive) |
| Cc1ccc(/C=C/c2n(Cc3ccc4ccccc4c3)c3ccccc3[n+]2Cc2ccc3ccccc3c2)cc1 | -98.4% (active) |
| C#C[C@]1(O)CC[C@H]2[C@@H]3CC=C4c5sc(-c6ccc(O)c(O)c6)nc5CC[C@]4(C)[C@H]3CC[C@@]21C | -79.6% (active) |
| N/C(=N\c1nc2ccccc2s1)NC(=O)Nc1ccc(Cl)cc1Cl | -51.3% (active) |
| COc1ccc(C(=O)/C=C/c2ccccc2Cl)cc1S(N)(=O)=O | 102% (inactive) |
| COc1ccc(-c2nc3cc(C)ccc3n2CC(=O)N=Nc2c(O)[nH]c3ccc(Br)cc23)cc1 | 14.2% (inactive) |
| Cc1cc(N=C2NC(=O)CS2)n[nH]1 | 95.5% (inactive) |
| CSc1ccc(C(=O)Nc2ccc3nn(/C(C#N)=C/c4ccccn4)nc3c2)cc1 | 15.4% (inactive) |
| COc1ccc(C(=O)/C=C/c2ccc(OC)c(OCc3ccccc3)c2)cc1OC | 13.5% (inactive) |
| CCC(C)(C)c1ccc(OCCCCCCN2CCN(c3ccncc3)CC2)cc1 | 47.6% (inactive) |
| OCC1(CCCc2ccccc2)CCCN(c2nccc3ccccc23)C1 (stereo not given) | 82.5% (inactive) |
| COc1ccc(-c2nnc3ccc(N/N=C/c4ccc(C)cc4)nn23)cc1 | 85.3% (inactive) |
| O=C(COc1ccc(NC(=O)Nc2ccccc2)cc1)N=Nc1c(O)[nH]c2ccc([N+](=O)[O-])cc12 | 37.7% (inactive) |
| COc1c(F)ccc(C(=O)Nc2ccc3nc(NC(=O)C4CCCN(S(=O)(=O)c5cccc(Br)c5)C4)sc3c2)c1F (stereo not given) | 94% (inactive) |
| c1ccc(-c2csc(Nc3cccc(Nc4nc(-c5ccccc5)cs4)c3)n2)cc1 | 58.1% (inactive) |
| COc1ccc(/C=C/c2n(Cc3ccc4ccccc4c3)c3ccccc3[n+]2Cc2ccc3ccccc3c2)cc1 | -96.2% (active) |
| COc1cc(NC(=O)c2cccc(C3CCc4c(cc(OC)c(OC)c4OC)O3)c2)cc(OC)c1OC (stereo not given) | 39.2% (inactive) |
| C#CCOc1cc(N(CC)CC)ccc1C(C(=O)NC(C)(C)C)N(C(=O)C1CCc2cc(F)ccc2O1)c1ccccc1F (stereo not given) | 72.2% (inactive) |

Source: PubChem BioAssay (NCI)
